Screening results (PubChem BioAssay)
Tgondii IFNg = blocks Toxoplasma gondii growth in the presence of IFN-gamma; AID 1259416; 3.8% of 69,000 active; activity change, negative = inhibition, % (test concentration not listed); Toxoplasma gondii growth in IFN-gamma-treated host cells; stronger effect = lower value; in the data active = activity change below about -70%, passing the limit was not always enough;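 also: host cells are HeLa cells infected with Toxoplasma gondii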
A number is an active result; 0 = inactive. The entries come from a sample that favours hits as a whole.

SMILES	Tgondii IFNg
COc1ccc(C2=NCC(=O)N(Cc3nc(-c4ccccc4)oc3C)c3sc4c(c32)CCCC4)cc1	-87
O=C(NCc1ccc(Cl)cc1)c1c(O)c2cccnc2n(Cc2ccccc2)c1=O	-98
O=C(NCC1CC1)c1c(O)c2cccnc2n(Cc2ccccc2)c1=O	-92
CC(=O)O[C@H]1C[C@@H](OC(C)=O)C(C)(C)C2C[C@@H](OC(C)=O)[C@]3(C)C(CC[C@@]4(C)[C@H](c5ccoc5)C(=O)[C@H]5O[C@]543)[C@]21C (stereo partly specified)	0
COCCNC(=O)c1cc2cccnc2n(Cc2ccccc2)c1=O	0
COC1C(O)CC(OC2C(O)CC(OC3C(O)CC(OC4CCC5(C)C(CCC6[C@@H]5CC(O)C5(C)C(C7=CC(=O)OC7)CCC65O)C4)OC3C)OC2C)OC1C (stereo partly specified)	-77
O=C(NCC1CCCO1)c1cc2cccnc2n(Cc2ccc(F)cc2)c1=O (stereo unspecified)	0
CN1CC2(CCN(c3ncnc4nc[nH]c34)CC2)CC1C(=O)O (stereo unspecified)	0
O=C(Nc1ccc(F)cc1Cl)c1c(O)c2cccnc2n(Cc2ccccc2)c1=O	0
O=C(NCc1ccc(F)cc1)c1c(O)c2cccnc2n(Cc2ccccc2)c1=O	-99
c1ccc2c(c1)C(OCC1CC1)[C@@H]1CNC[C@@H]21 (stereo partly specified)	0
Cc1ccc(C)c(NC(=O)c2cc3cccnc3n(Cc3ccccc3)c2=O)c1	0
C[C@@H]1O[C@@H](O[C@@H]2C=C3CCC4C(CC[C@]5(C)[C@@H](c6ccc(=O)oc6)CC[C@]45O)[C@@]3(C)CC2)C(O)C(O)[C@H]1O (stereo partly specified)	-80
COC(=O)c1cccc(CN(C)C(C)Cc2cc(C)ccn2)n1 (stereo unspecified)	0
COc1ccc(C)cc1NC(=O)c1c(O)c2cccnc2n(Cc2ccccc2)c1=O	0
CN1CCO[C@H]2CN(S(=O)(=O)c3cccnc3)C[C@@H]2C1	0
O=C(NCc1cc(F)cc(F)c1)c1c(O)c2cccnc2n(Cc2ccccc2)c1=O	-103
Cc1cnc(N2CCC[C@H]3CN(CC(=O)N(C)C)C[C@H]32)nc1	0
Cc1ccc(CN2CCN3CC(OCc4ccccn4)CC3C2)s1 (stereo unspecified)	0
COCCN1CCN(Cc2nccs2)Cc2cccnc21	0
CC(=O)O[C@@H]1CC2C(C)(C)C(=O)C=C[C@]2(C)C2CC[C@]3(C)C(=CC(=O)O[C@H]3c3ccoc3)[C@@]21C (stereo partly specified)	-88
C[C@H]1OC(O[C@H]2[C@@H](O)CC(O[C@H]3[C@@H](O)C[C@H](O[C@H]4CC[C@]5(C)C6CC[C@]7(C)[C@@H](C8=CC(=O)OC8)[C@@H](O)C[C@]7(O)[C@@H]6CC[C@@H]5C4)O[C@@H]3C)O[C@@H]2C)C[C@H](O)C1O (stereo partly specified)	-73
O=C(NCc1ccccc1Cl)c1cc2cccnc2n(Cc2ccccc2)c1=O	0
Cc1cccc(NC(=O)c2c(O)c3cccnc3n(Cc3ccccc3)c2=O)c1C	0
COc1ccccc1CNC(=O)c1cc2cccnc2n(Cc2ccc(F)cc2)c1=O	0
SMILES	Tgondii IFNg
CC1(C)C2CC(=O)[C@]3(C)C(CC[C@@]4(C)[C@H](c5ccoc5)OC(=O)[C@H]5O[C@]543)[C@@]2(C)C(=O)C[C@H]1O (stereo partly specified)	0
O=C(Nc1ccccc1Cl)c1c(O)c2cccnc2n(Cc2ccccc2)c1=O	0
CO[C@H]1CCN(C(=O)c2ccc(C)cn2)[C@H]2CN(CC3CC3)C[C@@H]12	0
Cc1nc(CN2CCC3(CC2)C(=O)N(C)c2ccccc23)cs1	0
O=C(NCc1ccc(Cl)cc1)c1cc2cccnc2n(Cc2ccccc2F)c1=O	0
Cc1ccc(CN2CCOC3CNCC[C@@H]32)o1 (stereo partly specified)	0
Cc1ccnc(-n2cccc2CN2[C@@H]3CC[C@H]2CN(C)C(=O)C3)c1	0
Cc1ccc(NC(=O)c2cc3cccnc3n(Cc3ccccc3F)c2=O)cc1C	0
COc1cc(N2CCCC3(CCN(CC(C)C)C3)C2)ncn1 (stereo unspecified)	0
C[C@]12CC[C@H](O)C[C@H]1CC[C@@H]1[C@@H]2CC[C@]2(C)[C@@](O)(c3ccoc3)CC[C@]12O	0
COc1ncccc1CN1CC[C@@H]2C[C@H](c3n[nH]c(C)n3)O[C@H]2C1	0
CN1CC[C@@]2(C[C@@H](NS(=O)(=O)C3CC3)CCO2)C1	0
O=C(Nc1ccc(Br)cc1F)c1cc2cccnc2n(Cc2ccccc2)c1=O	0
Cc1cc(C)c2c(CC(=O)N(C)CCN(C)C)coc2c1	0
Cc1ccc(NC(=O)c2c(O)c3cccnc3n(Cc3ccccc3)c2=O)cc1	0
CN1CCO[C@]2(CCC[C@H]2COc2cccnc2)C1	0
Cc1c(Cl)cccc1NC(=O)c1cc2cccnc2n(Cc2ccccc2)c1=O	0
c1cncc(COC[C@@]23COC[C@@H]2CN(Cc2ccco2)C3)c1	0
CCN1C[C@H]2[C@@H](OC)CCN(C(=O)c3ncccn3)[C@H]2C1	0
